Source: PubChem BioAssay AID1508600 (Functional Genomics Laboratory (NCATS/FGL), 2020)
Out of some 53,000 sequences screened, about 3,700 (7%) were called active.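 Rule for the calls: active = gene knockdowns whose robust z-score for IL-1 alpha signal is at least 2 or at most -2, so actives lie on both sides; inactive = the rest.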 Shown is part of a subset that was picked to be rich in actives.

Test: Components of the Cytosolic LPS Sensing Pathway: Gene Identification via Genome-wide siRNA Screen;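 note: robust z of the log signal after scaling to non-targeting control siRNA wells of the plate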
Conditions: RAW264.7 macrophages, IL-1a HTRF, actives lie on both sides, screened at 100 nM (by protocol), cells primed 5 h with Pam3CSK4 first
How it was run: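 RAW264.7; siRNA 100 nM final, RNAiMAX, 48h 37 degrees C; Pam3CSK4 5 h; LipidA + TransIT-TKO 24 h; IL-1a HTRF; CellTiter-Glo viability; robust z vs negative-control median.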

Sequence | z-score
GGACUAUUUCCUUUGUGGGTT against Olfr31 | -1.59 (inactive)
GCCAGUACUUAGGUCUAAGTT against Mrps25 | 1.24 (inactive)
GCUACUUGCUCAUACAAAGTT against Rag2 | 0.65 (inactive)
CCUAAGCUUAGAUCAACAUTT against Dhx36 | -0.735 (inactive)
GGCUUUAAUGCCUGUAUUATT against Ilvbl | -0.185 (inactive)
GGAGAAAUACAACUGAAAATT against Pcdhb7 | -0.0269 (inactive)
GGCUAGCUACACAGUCUCATT against Plscr2 | 0.376 (inactive)
GCUGUAAGCCAAUUAACAUTT against Emp1 | 1.06 (inactive)
GCAACUUGUCAGAUGUUUCTT against Trpm7 | 3.35 (active)
CCUUCUAGUACAAAAGUUGTT against Jmjd1c | 1.32 (inactive)
GGAACUACUACUCACCUAUTT against Trhr | -0.776 (inactive)
GGUAUGAUGAUUGUUAGAUTT against Phf20 | 0.141 (inactive)
GCUAACCAGUGAUCCUACATT against Olfr846 | 0.471 (inactive)
GGUACUUUGGAGAUUGUAATT against Rdh14 | -0.462 (inactive)
CCUCGUAGGGCCUAUGGUATT against Cyth4 | -2.17 (active)
CCUGUACUGAACUACUUGATT against Kctd5 | 0.0535 (inactive)
GACACCACAGUCAAAUCUGTT against Agr2 | -2.26 (active)
GCAUCUCACUCGUAAAGGUTT against Tmprss11f | -0.555 (inactive)
GGCAGAACACAGUUCGAUCTT against Tbcb | 0.165 (inactive)
GCUGGAUGGCCGUUUCAAATT against Fancd2os | -0.00925 (inactive)
GGAAAUGAACUCAUAGCCATT against Olfr121 | 0.0495 (inactive)
GGUCAUCCUCAAGUCUCCUTT against Stmn3 | -2.28 (active)
GCAUUUAGGUCUGAUAAAGTT against Gpr61 | 0.00391 (inactive)
GCGCAGGUUGGAUGAAUGUTT against Psme3 | -0.433 (inactive)
CCCAGGACGACGACUUUUUTT against Pnmal1 | -0.0664 (inactive)
GACAGAAAUAUAGACUCGATT against Ppp1r42 | -2.45 (active)
GGACAAAGAAACUCAUAGGTT against A530021J07Rik | 0.737 (inactive)

Sequence | z-score
GCCACCAGUGAAUAAUACATT against Hyal6 | 0.459 (inactive)
GGAACUGUCACAACUGCUATT against Acat3 | 3.22 (active)
GCCAAGCUUACUCAGAUUUTT against Mslnl | 2.45 (active)
CGUCUUACACGGUUCAAAGTT against Tbc1d10a | 0.809 (inactive)
GGUGACUGGUUUGUUGCUUTT against Pstk | -1.39 (inactive)
GGAUUUGUUUUCAGAUGUGTT against Zfp329 | -1.56 (inactive)
GGAGAGGCAUCUUUUCCUATT against Arhgap20 | -0.338 (inactive)
GCAACGCAACAGCAUUCCUTT against Psmg1 | 1.34 (inactive)
GCAUCAUACUGACCUGAGATT against Gml2 | -1.25 (inactive)
GUUACUGCGUGGACUGUGUTT against C730034F03Rik | -0.0785 (inactive)
GGACCUAGAGGACUAUAAATT against P3h2 | 0.894 (inactive)
CCAAGAUUCGGUUUUGCUUTT against Trerf1 | -0.33 (inactive)
GCGGGAGUACUACGUCAAUTT against Reps2 | -2.07 (active)
GCGCAGAGAUUACCUUAAGTT against Gtf3a | -0.543 (inactive)
GGUUUACCUCUAUGCUAUGTT against Upk3a | 1.39 (inactive)
GGCAAUUACCCACCCUGUUTT against Mfsd6 | -2.57 (active)
CGAACAUGUACAACAAAGATT against Cacna2d3 | -0.181 (inactive)
GCAACACACCAUAUCAGGATT against Tas2r135 | -0.322 (inactive)
CCAUAUCUCAUGAGGAAGGTT against Olfr1368 | 1.53 (inactive)
GGCAGAGCCAGGAUGUCUUTT against Msmb | -1.2 (inactive)
GGAAUGUUACAUUUCAGUUTT against Adam1a | 2.15 (active)
GCUGGGCUACAAUACAUAUTT against Fgf3 | -0.0573 (inactive)
GGUAGGGACCUAUCCUUGGTT against Cramp1l | -0.518 (inactive)
GGGACUGAGGACUACAUUCTT against Eif1b | -1.17 (inactive)
GCAAGACUCUACACAUCACTT against Nox4 | 0.0384 (inactive)
GGAGCUGAAGAUCAAGGAGTT against Pkn3 | -0.849 (inactive)
CCAGUCAAAUAUCCAUUAGTT against Scgb2b26 | -2.28 (active)
